Only some compounds are listed: those with a hit (about 1.8% of all), similar ones and a draw of the others.
SUMO HTRF inh: blocks human SUMOylation mediated by UBC9; P63279; HTRF SUMOylation assay, SAE1/SAE2 + UBC9, in vitro; inhibition, % at 35 µM; 0.36% of 290,000 active; in the data active = inhibition above about 50%, passing the limit was not always enough
Target sequence (P63279 whole entry, looked up): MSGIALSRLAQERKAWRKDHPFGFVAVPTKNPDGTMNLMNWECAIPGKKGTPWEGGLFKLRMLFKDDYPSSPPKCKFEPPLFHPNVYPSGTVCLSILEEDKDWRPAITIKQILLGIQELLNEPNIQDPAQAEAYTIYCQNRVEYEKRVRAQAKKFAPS
p-CIP stab down: lowers stability of the mouse p/CIP coactivator protein; F442A p/CIP-EGFP cells, EGFP fluorescence, 16 h; decrease of EGFP signal, % at 10 µM; 0.01% of 290,000 active; AID 1984;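 active = EGFP signal decrease of at least 30% at 10 µM or well 3 SD below plate mean, unless failing retest; inactive = the rest, including hits failing retest or dose response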
NadD inh: blocks S. aureus nicotinate mononucleotide adenylyltransferase; purified NadD enzyme, colorimetric absorbance read-out; inhibition, % at 20 µM; 0.78% of 360,000 active; AID 602399; in the data active = inhibition above about 26%
PHOSPHO1 inh: blocks human PHOSPHO1 phosphatase activity. Q8TCT1. recombinant PHOSPHO1, absorbance phosphatase assay. inhibition, % at 13.3 µM. 1.1% of 290,000 active. AID 1565; in the data active = inhibition above about 60%
Target sequence (Q8TCT1 whole entry, looked up): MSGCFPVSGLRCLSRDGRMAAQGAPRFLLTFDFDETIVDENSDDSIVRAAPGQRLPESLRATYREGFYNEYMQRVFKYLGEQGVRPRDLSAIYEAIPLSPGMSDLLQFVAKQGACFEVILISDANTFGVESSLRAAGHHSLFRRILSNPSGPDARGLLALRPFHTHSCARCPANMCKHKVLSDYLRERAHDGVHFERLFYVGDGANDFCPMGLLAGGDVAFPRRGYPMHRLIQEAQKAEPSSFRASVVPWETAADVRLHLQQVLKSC
NadD conf: NadD (S. aureus) inhibition, single concentration confirmation. 13% of 2,000 active. AID 624309. inhibition, % at 20 µM. purified S. aureus NadD, colorimetric enzyme assay. shares compounds with NadD inh; in the data active = inhibition mostly above about 42%, no sharp cut-off; inactive = mostly below about 42%
Starred values were filed as active, the others as inactive.

Results for O=C(NCc1ccccc1)c1cccc2c1C(=O)c1ccc(/C=C/c3ccccc3)cc1S2(=O)=O ?
NadD inh: 34*; NadD conf: -6

How did CSc1ccc(C=NNc2ccc(S(=O)(=O)Nc3ccccc3C(=O)O)cc2[N+](=O)[O-])cc1 do in these assays?
NadD inh: 41*; NadD conf: 21

What do the screens show for `C=CCn1c(O)c(N=NC(=S)Nc2ccccc2F)c2ccccc21`?
SUMO HTRF inh: -33; p-CIP stab down: -18; NadD inh: -7; PHOSPHO1 inh: -19

Results for Cc1cc(N2CCN(c3nc(-c4ccc([N+](=O)[O-])cc4)cs3)CC2)c2ccccc2n1 ?
SUMO HTRF inh: 11; p-CIP stab down: -4; NadD inh: 28*; PHOSPHO1 inh: -14; NadD conf: -13

Results for COc1ccc(C2=NS(=O)(=O)N(C)C(C(=O)N3CCCCC3)=C2)cc1OC ?
SUMO HTRF inh: 8; p-CIP stab down: -8; NadD inh: -3; PHOSPHO1 inh: 28

Results for COc1ccccc1N(C)S(=O)(=O)c1ccc(C(=O)Nc2cccc(Br)c2)cc1 ?
NadD inh: -1

How did Cc1ccc2ccc(C(Nc3ccccn3)c3ccccc3)c(O)c2n1 (centres undefined) do in these assays?
SUMO HTRF inh: -42; p-CIP stab down: -26; NadD inh: -3; PHOSPHO1 inh: 4

Results for COc1cccc(-c2noc(Cn3nc(C(=O)O)c4ccccc4c3=O)n2)c1 ?
SUMO HTRF inh: 14; p-CIP stab down: 4; NadD inh: -3; PHOSPHO1 inh: 12

How did CCOC(=O)c1cc(-c2ccccc2)sc1NC(=O)C(C)C do in these assays?
SUMO HTRF inh: 3; p-CIP stab down: -12; NadD inh: 2; PHOSPHO1 inh: -41

What do the screens show for `CCSc1nnc(COc2ccccc2)n1CC`?
SUMO HTRF inh: -16; p-CIP stab down: 0; NadD inh: -1; PHOSPHO1 inh: 20

What do the screens show for `C[C@@H]1CN([C@@H](C)CO)C(=O)c2cc(Br)cnc2O[C@H]1CN(C)C(=O)c1ccncc1`?
NadD inh: 0

What do the screens show for `NC(c1cccc(F)c1)c1nc(-c2ccc(Cl)cc2)cs1` (centres undefined)?
NadD inh: -1

How did CCOC(=O)C1=CCN(S(=O)(=O)c2ccccc2[N+](=O)[O-])C1c1ccc(C)cc1 (centres undefined) do in these assays?
NadD inh: -9

How did C#CCN(C[C@H]1[C@H](OC(=O)NCC2CCCCC2)[C@H](OC(=O)NCC2CCCCC2)C[C@H]2C(=O)N(c3ccccc3)C(=O)[C@@H]12)S(=O)(=O)c1ccc(C)cc1 do in these assays?
NadD inh: 37*; NadD conf: 21

What do the screens show for `CCN1CCN(c2ccc(S(=O)(=O)N3CCCCC3)cc2NC(=O)/C=C/c2ccc(Cl)cc2)CC1`?
NadD inh: 7

Results for CCOc1ccc(-n2c(-c3ccccc3)c[nH]c2=S)cc1 ?
SUMO HTRF inh: 9; p-CIP stab down: -7; NadD inh: 17; PHOSPHO1 inh: -64

Results for CCOc1ccccc1-c1noc(CCC(=O)Nc2cccnc2)n1 ?
SUMO HTRF inh: -10; p-CIP stab down: 0; NadD inh: -6; PHOSPHO1 inh: 11

Results for CC(=O)OCCCNc1cc(Sc2ccc(C)cc2)c2nonc2c1[N+](=O)[O-] ?
SUMO HTRF inh: 27; p-CIP stab down: 4; NadD inh: 8; PHOSPHO1 inh: 14

What do the screens show for `COc1ccc(/C=C(\C#N)c2nc3ccc(C)cc3[nH]2)cc1Oc1ccc(C(F)(F)F)cc1[N+](=O)[O-]`?
SUMO HTRF inh: 49; p-CIP stab down: -27; NadD inh: 32*; PHOSPHO1 inh: -1; NadD conf: -20

How did CC1(C)OCC(N)(CO)CO1 do in these assays?
NadD inh: -2

How did CCc1ccc2nc(NC(=O)C3CCN(c4ncnc5sc(C)c(C)c45)CC3)sc2c1 do in these assays?
NadD inh: 33*; NadD conf: 2

Results for O=C(NCc1ccco1)c1cccc(-c2cncc3nccn23)c1 ?
NadD inh: -8

Results for CCOC(=O)Cc1csc(NC(=O)CN2CCN(c3ccccc3)CC2)n1 ?
SUMO HTRF inh: 4; p-CIP stab down: 0; NadD inh: 2; PHOSPHO1 inh: 8

What do the screens show for `O=C(N=c1ccn(-c2nc3ccccc3nc2NS(=O)(=O)c2ccc(Cl)cc2)cc1)c1cccs1`?
SUMO HTRF inh: 10; p-CIP stab down: -29; NadD inh: 29*; PHOSPHO1 inh: 20; NadD conf: 4

How did COc1cc(CNC(=O)OC2CC3CC2[C@H]2CCCCN2C3=O)cc(OC)c1 (some centres undefined) do in these assays?
NadD inh: 6

Results for CCCCC1=CC2=CC(=O)C(C)(OC(=O)CC)C(=O)C2=CO1 (centres undefined) ?
NadD inh: 33*; NadD conf: 45*

Results for O=C(Nc1ccc(S(=O)(=O)Nc2nccs2)cc1)c1cc(-c2ccccc2Cl)nc2ccccc12 ?
SUMO HTRF inh: -12; p-CIP stab down: 0; NadD inh: 67*; PHOSPHO1 inh: 22; NadD conf: 65*

What do the screens show for `Nc1nc(COc2ccccc2C=O)nc(Nc2ccccc2)n1`?
SUMO HTRF inh: 20; p-CIP stab down: 0; NadD inh: 29*; PHOSPHO1 inh: 27; NadD conf: 36*

Results for Cc1c(C(=O)NNC(=O)c2csc(N3CCOCC3)n2)oc2ccc(Br)cc12 ?
NadD inh: 32*; NadD conf: 48

Results for C[C@@H](O)CNC(=O)c1[nH]cnc1C(=O)N[C@H](C)c1ccccc1 ?
NadD inh: -4

Results for CC1CCc2c(sc(Nc3nc4c(F)cccc4s3)c2C(N)=O)C1 (centres undefined) ?
SUMO HTRF inh: 7; p-CIP stab down: -10; NadD inh: 36*; PHOSPHO1 inh: 41; NadD conf: 8

How did COc1ccc(-c2csc(NC(=O)c3cc(-c4cccs4)nc4ccccc34)n2)c(OC)c1 do in these assays?
SUMO HTRF inh: -23; p-CIP stab down: -3; NadD inh: 34*; PHOSPHO1 inh: -12; NadD conf: 10

Results for CCCCC(NC(=O)CCc1c(C)c2cc3c4c(oc3c(C)c2oc1=O)CCCC4)C(=O)O (centres undefined) ?
SUMO HTRF inh: 34; p-CIP stab down: -9; NadD inh: 9; PHOSPHO1 inh: 10

What do the screens show for `Cn1cncc1C#Cc1ccc(N2C(c3ccsc3)=Cc3ccc(F)cc3C2c2c[nH]c3ccccc23)cc1` (centres undefined)?
NadD inh: 39*; NadD conf: 39

Results for O=C(N/N=C/c1c[nH]c2ccccc12)c1cc(-c2ccc(-c3ccccc3)cc2)n[nH]1 ?
SUMO HTRF inh: 26; p-CIP stab down: -4; NadD inh: 50*; PHOSPHO1 inh: 41; NadD conf: 47*

Screening results: PubChem BioAssay, Sanford-Burnham Center for Chemical Genomics
